Tests used:
Assay type in all cases: functional
Plasmodium falciparum [1] = experiment: GSK_TCMDC: Inhibition of Plasmodium falciparum 3D7 in whole red blood cells, using parasite LDH activity as an index of growth. Test compounds present at 2uM
Plasmodium falciparum [2] = experiment: GSK_TCMDC: Inhibition of Plasmodium falciparum Dd2 in whole red blood cells, using parasite LDH activity as an index of growth. Test compounds present at 2uM
HepG2 = experiment: GSK_TCMDC: Percent inhibition of human HepG2 cell line. Test compounds present at 10uM.

| Structure (SMILES) | Inhibition (Plasmodium falciparum [1]) [%] | Inhibition (Plasmodium falciparum [2]) [%] | Inhibition (HepG2) [%] |
| --- | --- | --- | --- |
| CS(=O)(=O)c1ccc(CCNCc2ccc(-c3ccc(CN(C(=O)C4CCCC4)C4CCN(Cc5ccccc5)CC4)cc3)nc2)cc1.O=C(O)C(F)(F)F | 91 | 20 | 24 |
| COc1cc2c(Nc3ccc(NC(=O)c4ccccc4)cc3)ncnc2cc1OCCCN1CCOCC1 | 99 | 93 | 14 |
| COc1ccc(C2C(C(=O)Nc3ccc(C)c(F)c3)c3cc(OC)c(OC)cc3C(=O)N2C)cc1 (stereo not given) | 81 | 26 | 6 |
| CCc1nc(N)nc(N)c1-c1ccc(F)c(F)c1 | 98 | 0 | 58 |
| COc1cccc(NC(=O)COc2ccc(C(=O)Nc3nc4ccccc4[nH]3)cc2)c1 | 99 | 29 | 19 |
| OC(CNCc1ccccc1OCc1ccccc1)c1cccc(Br)c1 (stereo not given) | 100 | 97 | 0 |
| Cl.OCC(CO)(CO)NCc1ccc2c3c(cccc13)-c1ccccc1-2 | 87 | 76 | 73 |
| CCCC(=O)Nc1ccc(OCCCCN(Cc2ccccc2C(F)(F)F)c2ccc(C(F)(F)F)c(C#N)c2)cc1 | 94 | 94 | 6 |
| FC(F)(F)c1ccc2[nH]c(-c3ccc(-c4cccc(CNCC5CCCO5)c4)cc3)nc2c1.O=C(O)C(F)(F)F (stereo not given) | 100 | 100 | 36 |
| Cl.c1ccc(-c2cc(NCCNc3cc(-c4ccccc4)nc4ccccc34)c3ccccc3n2)cc1 | 99 | 11 | 0 |

Reference: ChEMBL document CHEMBL1157539, “Thousands of chemical starting points for antimalarial lead identification” (Nature, 2010)
